Results taken from the supplement of paper PMC9925115.
Structures can show the parent of a compound that is named as a salt. ± gives the uncertainty stated by the source.

tested on: FLX1; assay: cell viability z-score within plate (CellTiter-Glo), mean of 3 biological replicates; higher = higher viability relative to plate (less growth inhibition); conditions: 2 µM; time (hr): 120
Description: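 FLX1 fibrolamellar carcinoma cells (DNAJB1-PRKACA fusion), 600 cells/well in 384-well plates, treated with a Selleck kinase inhibitor library (L1200) at 2 uM for 5 days (120 hr); viability by CellTiter-Glo. A z-score was computed within each plate and averaged over three biological replicates.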

Row | SMILES | cell viability z-score within plate
1 | Nc1nccc(Oc2ccc(NC(=O)c3c[nH]cc(-c4ccc(F)cc4)c3=O)cc2F)c1Cl | -0.37 ± 0.32
2 | COC(=O)Nc1ccc(-c2nc(N3CCOCC3)c3cnn(C4CCN(C(=O)OC)CC4)c3n2)cc1 | 0.411 ± 0.44
3 | C[C@@H](N)[C@H]1CC[C@H](C(=O)Nc2ccncc2)CC1 | 0.0727 ± 0.19
4 | CNC(=O)c1cc(Oc2ccc(NC(=O)Nc3ccc(Cl)c(C(F)(F)F)c3)cc2)ccn1 [Sorafenib Tosylate] | -0.335 ± 0.66
5 | CN(C)C/C=C/C(=O)Nc1cc2c(Nc3ccc(F)c(Cl)c3)ncnc2cc1O[C@H]1CCOC1 [Afatinib (BIBW2992)] | -0.688 ± 0.67
6 | C[C@H]1[C@H](C)CC[C@]2(C(=O)O)CC[C@]3(C)C(=CC[C@@H]4[C@@]5(C)C[C@@H](O)[C@H](O)[C@@](C)(CO)[C@@H]5CC[C@]43C)[C@H]12 [Asiatic Acid] | 0.124 ± 0.46
7 | O=C(NCCCNc1nc(Nc2cccc(NC(=O)N3CCCC3)c2)ncc1I)c1cccs1 | -0.658 ± 0.97
8 | C[C@@H](Oc1cc(-c2cnn(C3CCNCC3)c2)cnc1N)c1c(Cl)ccc(F)c1Cl | 0.281 ± 0.54
9 | C=CC(=O)N1CCC[C@@H](n2nc(-c3ccc(Oc4ccccc4)cc3)c3c(N)ncnc32)C1 | 0.337 ± 0.4
10 | COc1cccc(-c2cc(=O)c3ccccc3o2)c1N | 0.538 ± 0.2
11 | c1cncc(CN2CCC(n3ncc4c(N5CCOCC5)nc(-c5ccc6[nH]ccc6c5)nc43)CC2)c1 | 0.437 ± 0.062
12 | CN1CCN(c2cccc(Nc3nc4c(-c5ccc(S(C)(=O)=O)cc5)cccn4n3)c2)CC1 | 1.01 ± 0.27
13 | N#Cc1c(O)c2c(-c3ccc(-c4ccccc4O)cc3)csc2[nH]c1=O | 0.457 ± 0.29
14 | CN1CCN(Cc2ccc(-c3cnc4[nH]cc(-c5ccc6[nH]ccc6c5)c4c3)cc2)CC1 | -0.36 ± 0.19
15 | CN1CCN(CCOc2cc(OC3CCOCC3)c3c(Nc4c(Cl)ccc5c4OCO5)ncnc3c2)CC1 [Saracatinib (AZD0530)] | 0.194 ± 0.28
16 | Cc1cc(Nc2nc(N[C@@H](C)c3ncc(F)cn3)ncc2Cl)[nH]n1 | -0.166 ± 0.46
17 | CN(C[C@@H]1COCCO1)S(=O)(=O)Nc1ccc2ccc3ncc(-c4cnn(C)c4)cc3c(=O)c2c1 | -0.122 ± 0.42
18 | Cc1cc([C@@H](C)Nc2ccccc2C(=O)O)c2nc(N3CCOCC3)cc(=O)n2c1 | -2.82 ± 2
19 | Oc1cccc(-c2nc(N3CCOCC3)c3oc4ncccc4c3n2)c1 | -0.163 ± 0.28
20 | CC[C@H](Nc1ncnc2[nH]cnc12)c1nc2cccc(F)c2c(=O)n1-c1ccccc1 [Idelalisib (CAL-101, GS-1101)] | 0.166 ± 0.22

Row | SMILES | cell viability z-score within plate
21 | COc1cc(CCc2cc(NC(=O)c3ccc(N4CC(C)NC(C)C4)cc3)n[nH]2)cc(OC)c1 (centres undefined) | 1.18 ± 0.41
22 | O=C1c2ccc(Nc3ccc(F)cc3F)cc2CCc2ccc(OC[C@H](O)CO)cc21 [Skepinone-L] | -1.21 ± 0.79
23 | N#CC[C@H](C1CCCC1)n1cc(-c2ncnc3[nH]ccc23)cn1 | 0.242 ± 0.22
24 | Clc1ccc(Nc2nnc(Cc3ccncc3)c3ccccc23)cc1 [Vatalanib (PTK787) 2HCl] | -0.254 ± 0.59
25 | CCOC(=O)c1cnc2ccc(-c3cncc(NS(=O)(=O)c4ccccc4)c3)cn12 | 0.507 ± 0.62
26 | CO[C@@H](C(=O)N1Cc2[nH]nc(NC(=O)c3ccc(N4CCN(C)CC4)cc3)c2C1)c1ccccc1 | 0.348 ± 0.073
27 | N#C/C(=C(/N)Sc1ccc(N)cc1)c1ccccc1C(F)(F)F | -0.253 ± 0.36
28 | CC(C)n1nc(-c2ccc3oc(N)nc3c2)c2c(N)ncnc21 | 0.871 ± 0.17
29 | Cc1ncc(-c2ccnc(Nc3ccc(S(C)(=O)=O)cc3)n2)n1C(C)C | 0.322 ± 0.54
30 | CC(=O)Nc1cccc(-n2c(=O)n(C3CC3)c(=O)c3c(Nc4ccc(I)cc4F)n(C)c(=O)c(C)c32)c1 | 0.929 ± 0.43
31 | Cc1[nH]nc2ccc(-c3cncc(OC[C@@H](N)Cc4ccccc4)c3)cc12 | 0.657 ± 0.13
32 | CCN1CCN(Cc2ccc(C(=O)Nc3ccc(C)c(Oc4ccc5c(c4)CC(=O)N5)c3)cc2C(F)(F)F)CC1 | 0.226 ± 0.35
33 | Nc1nc(Nc2ccc(S(N)(=O)=O)cc2)nn1C(=O)c1c(F)cccc1F | -2.24 ± 0.22
34 | COc1ccc(-c2ccc3c(N4CCOC[C@@H]4C)nc(N4CCOC[C@@H]4C)nc3n2)cc1CO | 0.926 ± 0.45
35 | Oc1ccc(-c2nc(-c3ccc(F)cc3)c(-c3ccncc3)[nH]2)cc1 | -1.48 ± 1.1
36 | COc1cc2ncnc(Nc3ccc(F)c(Cl)c3)c2cc1NC(=O)/C=C/CN1CCCCC1 | 0.26 ± 0.81
37 | NC1(Cc2ccc(Cl)cc2)CCN(c2ncnc3[nH]ccc23)CC1 | -0.404 ± 1.4
38 | COc1cc2nccc(Oc3ccc(NC(=O)NC4CC4)c(Cl)c3)c2cc1C(N)=O [Lenvatinib (E7080)] | -0.399 ± 0.11
39 | Cc1ccc(NC(=O)c2cccc(N(C)C)c2)cc1NC(=O)c1ccc(O)cc1 | -0.188 ± 0.87
